Data: ChEMBL document CHEMBL3988442, “University of Dundee, Small-Polar-MMV Screening Library” (2021)
The whole screen tested about 53,000 compounds, of which about 900 (1.7%) showed an effect of 50% or more. This is one part of a sample in which strong results are shown more often than they occur.

What follows are compounds tested on Mycobacterium tuberculosis (assay: Cornell - Phenotypic assay to identify agents that inhibit growth of Mycobacterium tuberculosis). Conditions: 10 mM as filed; unlikely as a test dose.
Assay type: functional
Design: scale not given: direction of the effect not stated beside the values
`COCc1cc(N2CCN(C3CCCCC3)CC2)n2nccc2n1` was tested, and the “Percent Effect” value was 6.435%. In the case of `Cc1cnn(Cc2ccc(NC(=O)N[C@@H]3C=C[C@H](CO)C3)cc2)c1`, the “Percent Effect” value was 20.48%. `Cc1cc(C(=O)NCCN2CCCc3ccccc32)[nH]n1` was tested, and the “Percent Effect” value was -6.129%. `CC(=O)Nc1nc(C(=O)NCc2ccc(N3CCCC3)nc2)cs1` was tested, and the “Percent Effect” value was -0.1463%. For `CCc1ccc(NC(=O)c2ncc(C(N)=O)cc2Cl)cc1F`, the “Percent Effect” value was 15.72%. `O=C(O)C(F)(F)F.O=C(O)C(F)(F)F.O=C(c1cccnc1)N1CCC[C@]2(C[C@H](Oc3ncccc3F)CO2)C1` was tested, and the “Percent Effect” value was -30.18%. In the case of `CCCN(CC1COc2ccccc2O1)C(=O)CCN1C(=O)CCC1=O` (stereo not drawn), the “Percent Effect” value was 17.77%. For `COc1cc(NCc2ccc(Cl)cc2)c(-c2nn[nH]n2)cc1OC`, the “Percent Effect” value was 107.2%. `CC(C)c1nnc(CN(C)C(c2ccccc2)c2ccc(F)cc2)o1` (stereo not drawn) was tested, and the “Percent Effect” value was 32.65%. `CCCOc1ccc(Cl)cc1CNc1ncnc2oc(C)nc12` was tested, and the “Percent Effect” value was 65.32%. For `CCCc1cc(=O)n(CC(=O)NC(C)C)c(-n2nc(C)cc2C)n1`, the “Percent Effect” value was 19.53%. With `CN(C)c1cc(C2CCCN(C(=O)c3noc4c3CCCC4)C2)ccn1` (stereo not drawn) the “Percent Effect” value was 38.49%. `CN(C)C(=O)c1cnc2n1CCN(Cc1ccsc1)C2.O=C(O)C(F)(F)F` was tested, and the “Percent Effect” value was 1.254%. For `CCOc1ncccc1CNCc1c(C)nn(C)c1N(C)C`, the “Percent Effect” value was -13.13%. In the case of `COC(=O)C(NC(=O)C(C)C)c1cc(F)ccc1F` (stereo not drawn), the “Percent Effect” value was 35.55%. `Cc1cnn(CC2CCCN2Cc2coc(-c3cccc(F)c3)n2)c1` (stereo not drawn) was tested, and the “Percent Effect” value was 42.46%. With `Cc1nc(-n2nc(C3CC3)cc2NC(=O)C(C)C)[nH]c(=O)c1C` the “Percent Effect” value was 77.31%. For `COc1cccc(CN(Cc2ccco2)Cc2[nH]cnc2C)c1.O=C(O)CC(O)(CC(=O)O)C(=O)O`, the “Percent Effect” value was -15.02%. With `COCC(C)N1CCN(CCc2ccc3c(c2)CCO3)CC1` (stereo not drawn) the “Percent Effect” value was -12.27%. `Cc1ccsc1CN(c1nc(CCN)nc2ccccc12)C1CC1` was tested, and the “Percent Effect” value was 64.64%. With `C[C@@H]1CN(C2CCN(Cc3nn(C)c4cccc(Cl)c34)CC2)C[C@H](C)O1` the “Percent Effect” value was -20.95%. In the case of `Cc1cnc(CN2CCC(N(C)Cc3nnc(C4CC4)n3C)C2)cn1` (stereo not drawn), the “Percent Effect” value was 8.133%. In the case of `Cc1cccc(-c2nc(CN3CC(n4nc(C)cc4C)C3)no2)c1`, the “Percent Effect” value was 18.28%. With `CC(C)C(=O)N1CC[C@H]2N(C)CC[C@@]2(C(=O)N2CCOCC2)CC1.O=C(O)C(F)(F)F` the “Percent Effect” value was -25.99%. In the case of `Cc1c(-c2cccs2)nn2c(O)c3c(nc12)CN(C(=O)C1CC1)C3`, the “Percent Effect” value was 54.87%. With `Cc1ccc(NC(=O)c2coc(C)n2)c(C)c1` the “Percent Effect” value was 2.34%. `CN1CCCC1CCNC(=O)c1ccccc1-n1cnc(CN)c1` (stereo not drawn) was tested, and the “Percent Effect” value was -39.2%. In the case of `O=C(c1cc(COc2ccc3c(c2)OCO3)[nH]n1)N1CCCO1`, the “Percent Effect” value was 80.32%. For `Cn1ncc(NC(=O)c2noc3c2CCCC3)c1C(=O)N1CCCCC1`, the “Percent Effect” value was 1.181%. `Cc1cnn(C2CCCN(C(=O)c3ccc(O)nc3)C2)c1` (stereo not drawn) was tested, and the “Percent Effect” value was -59.29%. `O=C(O)C(F)(F)F.O=C1COC2(CCN(Cc3nccs3)CC2)CN1c1ccccc1` was tested, and the “Percent Effect” value was 8.785%. `CC(C)C(NC(=O)N1CCN(c2ccc(Cl)cc2)CC1)C(=O)NC1CC1` (stereo not drawn) was tested, and the “Percent Effect” value was 93.48%. With `Cc1[nH]ccc1C(=O)N(Cc1ccc(O)cc1)CC1CC1` the “Percent Effect” value was 103.8%. In the case of `COc1ccc(CN(C)C(=O)CCC(=O)c2cccs2)c(OC)c1OC`, the “Percent Effect” value was 32.22%. With `Cc1cc(CNC(=O)NC(C)c2ccc(N3CCOCC3)cc2)no1` (stereo not drawn) the “Percent Effect” value was -27.63%. For `Cc1ccc2c(c1)C1(CCNCC1)CN2C(=O)CN(C)C.O=C(O)C(F)(F)F.O=C(O)C(F)(F)F`, the “Percent Effect” value was 0.8832%. In the case of `Cc1ncc2c(n1)CN(CC(=O)Nc1c(C)nn(C)c1C)CC2`, the “Percent Effect” value was -7.381%. With `Cc1noc(-c2c[nH]nc2C2CCCN2C(=O)c2ccccc2)c1C` (stereo not drawn) the “Percent Effect” value was -2.6%. For `Cc1csc(C(Cc2ccsc2)NC(=O)CN(C)Cc2cccnc2)n1.Cl` (stereo not drawn), the “Percent Effect” value was 14.48%. With `Cc1noc(NC(=O)c2ccccc2)n1` the “Percent Effect” value was -1.268%. With `CCC(CC)CN1CCN(CC(=O)Nc2ccc3nsnc3c2)CC1` the “Percent Effect” value was 23.66%. In the case of `Cc1ccnn1CCC(=O)N1CCCC[C@@]2(C)[C@@H]1CCC(=O)N2C`, the “Percent Effect” value was -72.7%. In the case of `Cc1ccc(-c2cc(C(=O)NCCC3=CCCCC3)[nH]n2)o1`, the “Percent Effect” value was 52.86%. `CC(C)c1cc(N2CCC(N)CC2)n2nccc2n1` was tested, and the “Percent Effect” value was 24.37%. `CCCNC(=O)c1cncc(CC2CCCN(C)C2)c1` (stereo not drawn) was tested, and the “Percent Effect” value was -32.48%. `CC(C)N(C(=O)Cn1c(-c2ccco2)cc2cccnc21)C(C)C.Cl` was tested, and the “Percent Effect” value was 99.58%. `CN(Cc1cc2cc(F)ccc2[nH]1)C(=O)C1CC(=O)N(C2CCCC2)C1` (stereo not drawn) was tested, and the “Percent Effect” value was 65.9%. For `Cc1nc(C)c(C(=O)N2CCCC2(C)C(=O)NC2CCCC2)s1` (stereo not drawn), the “Percent Effect” value was -2.69%. `CCc1noc(C(C)N2CCN(c3ccc(C#N)cn3)CC2)n1` (stereo not drawn) was tested, and the “Percent Effect” value was -10.8%. In the case of `Cc1cc(CN2CCCC2)cc(Oc2nc(C)cnc2C)c1`, the “Percent Effect” value was -0.05473%. In the case of `Cc1cc(C(F)F)nn1C(C)C(=O)NCc1ncc[nH]1` (stereo not drawn), the “Percent Effect” value was 51.24%. For `Cc1ccc(CN2CCN(c3ncccc3C(N)=O)CC2CCO)cc1` (stereo not drawn), the “Percent Effect” value was 16.45%. With `c1cncc(O[C@H]2COCCN(C3CCC3)C2)c1` the “Percent Effect” value was 18.67%. `COc1cccc(N2CCN(Cc3ccc4[nH]ccc4c3)CC2=O)c1` was tested, and the “Percent Effect” value was 56.6%. In the case of `Cc1ccc(-c2nc(CC(=O)NCC3CCOC3)cs2)o1` (stereo not drawn), the “Percent Effect” value was 19.26%. In the case of `COC(=O)c1cc(OCC2CCC2)cc(C(=O)N[C@H]2CCCC[C@@H]2O)c1`, the “Percent Effect” value was 13.96%. In the case of `O=C(NC1CCCN(c2ccccn2)C1)C1(c2ccccc2F)CC1` (stereo not drawn), the “Percent Effect” value was -27.34%. With `CS(=O)(=O)N1CCCC12CCCN(S(=O)(=O)c1cc(F)cc(F)c1)C2` (stereo not drawn) the “Percent Effect” value was 2.906%. With `Cc1[nH]/c(=N\C(=O)c2csc(NCC(C)C)n2)sc1C` the “Percent Effect” value was 105.2%. For `Cc1ccc(C(=O)NS(=O)(=O)c2ccc3c(c2)OCCCO3)o1`, the “Percent Effect” value was -1.542%. `Cc1[nH]ncc1CCCNC(=O)Nc1ccc2c(c1)OC1(CCCC1)O2` was tested, and the “Percent Effect” value was 72.51%. With `O=C(CN1CC(c2nc(-c3ccco3)no2)C1)NCc1ccc(F)cc1.O=C(O)C(=O)O` the “Percent Effect” value was 26.13%. `CN(C)C(=O)[C@@H]1CCO[C@@H]2CCN(CCc3ccccc3)C[C@@H]21.O=C(O)C(F)(F)F` was tested, and the “Percent Effect” value was 4.406%. For `Cc1ccc(CSc2nc(N)cc(NCCC(=O)N3CCCC3)n2)cc1`, the “Percent Effect” value was 88.28%. In the case of `CN(Cc1ccco1)[C@@H]1CN(Cc2cccs2)C[C@@H]2CCCO[C@@H]21.O=C(O)C(F)(F)F.O=C(O)C(F)(F)F`, the “Percent Effect” value was 3.22%. In the case of `O=C(O)[C@H]1CN(Cc2ccccc2)C[C@@H]1C(=O)c1ccccc1`, the “Percent Effect” value was 51.09%. `O=C(CC1CCN(c2cccnn2)CC1)NCCO` was tested, and the “Percent Effect” value was 12.72%. `Cc1nc(C(C)N2Cc3ncccc3C2=O)cs1` (stereo not drawn) was tested, and the “Percent Effect” value was 12.56%. `Cc1nnc(SCC(=O)c2cc3c(cc2Cl)NC(=O)C3)o1` was tested, and the “Percent Effect” value was 14.6%. In the case of `NC(=O)C1CCN(C(=O)NC2CCc3cc(F)ccc32)CC1` (stereo not drawn), the “Percent Effect” value was -2.777%. `CCC(NC(=O)c1nn(C)cc1C(=O)O)c1ccc(C)cc1` (stereo not drawn) was tested, and the “Percent Effect” value was 2.527%. For `c1cc(CNc2ncc(-c3cnccn3)c(C3CC3)n2)ccn1`, the “Percent Effect” value was -5.136%. `Oc1ccccc1-c1n[nH]c(C2CC2)n1` was tested, and the “Percent Effect” value was -27.03%. With `CCc1cccc(OCCN(C)C(=O)c2ccccc2NCC(=O)O)c1` the “Percent Effect” value was 10.74%. `Cc1cnc(NC(=O)N2CCCC2)s1` was tested, and the “Percent Effect” value was 13.69%. In the case of `CN(Cc1nnc(C2CC2)o1)Cc1ccccc1-c1ccccc1`, the “Percent Effect” value was 24.56%. `N#Cc1nccnc1N1CCC(CSc2ccccc2)C1` (stereo not drawn) was tested, and the “Percent Effect” value was 53.28%. For `O=C(NC1CCCc2c1[nH]c1ccc(F)cc21)c1n[nH]c2c1CCC2` (stereo not drawn), the “Percent Effect” value was 5.755%. For `COc1cc(OC)cc(-c2noc(CN)n2)c1`, the “Percent Effect” value was -71.7%. With `COCCN(Cc1ccccc1)Cc1nc(-c2ccsc2)no1` the “Percent Effect” value was 50.54%. `CC(C)c1noc(C[S+]([O-])CC(=O)Nc2ccc(F)c(F)c2)n1` (stereo not drawn) was tested, and the “Percent Effect” value was 60.65%. `CCN1CCCC1CNC(=O)Cc1c(C)n[nH]c1-c1ccc(OC)cc1` (stereo not drawn) was tested, and the “Percent Effect” value was 17.71%. In the case of `COc1cccc(OC2CN(C(=O)c3ccnc(OC)c3)C2)c1`, the “Percent Effect” value was 17.3%. For `CCc1cnc(CN(C)C2CCN(Cc3nnc(C4CC4)n3C)C2)o1` (stereo not drawn), the “Percent Effect” value was 31.65%. For `Cc1cc(C)n(CC2CN(CC(=O)NC3(C#N)CCCC3)CCO2)n1` (stereo not drawn), the “Percent Effect” value was -4.222%. `Fc1cccc(-c2cccc(N3CCC(NC4CCCOC4)CC3)c2)c1` (stereo not drawn) was tested, and the “Percent Effect” value was 23.21%. In the case of `CN(C(=O)NC1CC1)C1CCN(c2ccc(Cl)cc2)CC1`, the “Percent Effect” value was 17.37%. For `COc1cc(CNCc2c(C)nn(C)c2N(C)C)ccn1`, the “Percent Effect” value was 97.38%. `COCC(=O)NC(c1ccccc1)c1ccc2c(c1)CCCO2` (stereo not drawn) was tested, and the “Percent Effect” value was 34.89%. For `CCCSc1nc(O)c(CC)c(=O)n1-c1ccccc1`, the “Percent Effect” value was 98.89%. `CCC(C(=O)N(C)C)n1ccc2ncccc2c1=O` (stereo not drawn) was tested, and the “Percent Effect” value was 6.503%. `Cc1cc(NCc2cccc(C#N)c2)ccc1C(N)=O` was tested, and the “Percent Effect” value was 38.13%. In the case of `Cc1cc(C)cc(C(=O)N2CCN(C(=O)N(C)C)CC2(C)C)c1`, the “Percent Effect” value was 26.69%. `Cc1ccc(CSc2nc(N)cc(NCCC(N)=O)n2)cc1` was tested, and the “Percent Effect” value was 44.65%. For `Cn1cc(CC(=O)N2CCCC(c3cc(C(F)(F)F)[nH]n3)C2)cn1` (stereo not drawn), the “Percent Effect” value was -14.78%. For `COCCC1COC2(CCN(C(=O)c3ccncc3)CC2)C1.O=C(O)C(F)(F)F` (stereo not drawn), the “Percent Effect” value was -13.79%. With `CCSc1nnc(N(CCC#N)CCC#N)s1` the “Percent Effect” value was 19.26%. `Cc1csc(CNc2nc3c(s2)c(C)nn3C)n1` was tested, and the “Percent Effect” value was 21.44%. With `Cc1nn(CC(C)C)cc1S(=O)(=O)N(C)Cc1nonc1C` the “Percent Effect” value was 22.09%. `Fc1ccc(C2(CNC3=NCCN3)CCCC2)cc1.I` was tested, and the “Percent Effect” value was 20.05%. `c1cnn(CCNCc2csc(-c3ccsc3)n2)c1` was tested, and the “Percent Effect” value was -2.857%. In the case of `Cc1noc(NC(=O)c2ccc(F)cc2)n1`, the “Percent Effect” value was 2.649%. `O=S(=O)(Cc1ccccc1)NCCNc1ccc(-n2cccc2)nn1` was tested, and the “Percent Effect” value was 12.63%.
